Experimental findings from PubChem BioAssay (Tox21) are described below.

SMILES strings stand for the structures. Where “and” joins values, the source holds several entries; their conditions need not be identical. Identical values can stand only once. Inconclusive results are not listed. A structure can be active in one record and inactive in another. Calls of active or inactive are those of the source. Calls follow the shape of the full dose curve.
% is scaled to controls: 0 for no effect and ±100 for the full control effect; potency is read from the fitted curve at half-maximal effect.

Sequence of Acetylcholinesterase (Homo sapiens) (P22303 whole entry, looked up): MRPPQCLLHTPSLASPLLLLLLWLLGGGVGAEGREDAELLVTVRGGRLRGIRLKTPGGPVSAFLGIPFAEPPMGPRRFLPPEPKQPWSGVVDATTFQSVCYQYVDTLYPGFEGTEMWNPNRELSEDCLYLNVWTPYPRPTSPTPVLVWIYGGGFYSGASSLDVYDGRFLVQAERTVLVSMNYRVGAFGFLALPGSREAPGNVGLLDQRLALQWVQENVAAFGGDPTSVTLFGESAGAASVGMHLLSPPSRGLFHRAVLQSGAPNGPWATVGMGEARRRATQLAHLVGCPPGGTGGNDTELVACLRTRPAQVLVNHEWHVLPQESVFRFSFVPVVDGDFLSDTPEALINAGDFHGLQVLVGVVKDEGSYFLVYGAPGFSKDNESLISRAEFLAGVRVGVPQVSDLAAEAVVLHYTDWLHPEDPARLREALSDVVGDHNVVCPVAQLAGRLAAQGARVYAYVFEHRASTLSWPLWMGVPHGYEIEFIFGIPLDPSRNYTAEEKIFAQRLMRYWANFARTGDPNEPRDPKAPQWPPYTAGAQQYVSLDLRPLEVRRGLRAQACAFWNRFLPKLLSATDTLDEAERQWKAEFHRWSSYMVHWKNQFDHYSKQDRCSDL

This assay deals with Acetylcholinesterase (Homo sapiens) (UniProt P22303). Nature of the assay: Acetylcholinesterase (AChE) small molecule antagonists: colormetric cell-based qHTS assay (AID 1347395). Also: nearly all actives have a fitted effect of over 30% in size. The settings on record: SH-SY5Y cells AChE activity, colorimetric (Ellman); series mostly up to 115 µM; activity, negative = inhibition: at the top concentration. The essentials:
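Neuroblastoma line SH-SY5Y supplied the enzyme; cells were preincubated with compound for 30 min at 37 C and 5% CO2. Acetylthiocholine with DTNB was then added for 90 min at 37 C, and thiocholine was measured by colour.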
Regarding `CCCCCCCCCCCCc1ccccc1O`, the Potency entry is “inactive”.

For `Nc1ccc(O)c(C(=O)O)c1`, the Potency entry is “inactive”. For the molecule `CC(C)c1cccc(C(C)C)c1N`, the “activity, negative = inhibition” value is 0.121% (inactive).

Consider `c1ccc(SSc2ccccc2)cc1`, for which the “activity, negative = inhibition” value was 2.38% (inactive). As for `O=C=Nc1cccc(C(F)(F)F)c1`, the “activity, negative = inhibition” value is 0.154% (inactive). In the case of `CC1=CCC(C(C)(C)O)CC1` (centres undefined), the Potency result was “inactive”. With `C[C@]12CCC(=O)C=C1CC[C@@H]1[C@@H]2CC[C@@]2(C)[C@H]1CC[C@]2(O)C(=O)CO`, the “activity, negative = inhibition” value was -1.59% [at 52.9 µM] (inactive).

For the molecule `COCCOCCOCCOCCO`, the “activity, negative = inhibition” value is 1.11% (inactive). In the case of `CCCCCCCCOC(=O)c1ccc(O)cc1`, the Potency result was “inactive”. For the molecule `CC(C)[N+](C)(CCOC(=O)C1c2ccccc2Oc2ccccc21)C(C)C`, the “activity, negative = inhibition” value was -2.19% [at 52.9 µM] (inactive).

`CC(C)(C)[C@@H](O)[C@@H](Cc1ccc(Cl)cc1)n1cncn1`: the Potency result was “inactive and 71 µM (active)”. `CCn1nc(C(=O)O)c(=O)c2cc3c(cc21)OCO3`: the “activity, negative = inhibition” value was -0.696% [at 52.9 µM] (inactive). On the same count and under the same terms, the value for `C[N+](C)(C)CC(O)CCl` (centres undefined) was 2.11% (inactive). Regarding `Nc1ccc(Cl)c(N)c1`, the Potency result is “inactive”. For `CC1C(C)(C)C2=C(C(=O)CCC2)C1(C)C` (centres undefined), the “activity, negative = inhibition” value is 4.2% (inactive). In the case of `CS(=O)(=O)c1ccc([C@@H](O)[C@@H](CF)NC(=O)C(Cl)Cl)cc1`, the “activity, negative = inhibition” value was 2.12% [at 52.9 µM] (inactive). `ON=C1CCCCC1`: the Potency result was “inactive”. Consider `O=S(=O)(O)CCCN1CCOCC1`, for which the “activity, negative = inhibition” value was -0.996% (inactive). The same measure, in the same setting: the value for `COc1ccc(C(=O)N2CCN(CC(=O)N3CCOCC3)CC2)cc1` was 0.0841% [at 52.9 µM] (inactive).

On to `CCCCCCCC/C=C\CCCCCCCCOCCO`, for which the “activity, negative = inhibition” value was -4.19% (inactive).

As to `Nc1cc(N)cc(C(=O)O)c1`, the “activity, negative = inhibition” value is -4% (inactive).

In the case of `CN1C(=O)c2ccccc2C1=O`, the “activity, negative = inhibition” value was 0.736% (inactive). Take `CCCCCCCCC1CO1` (centres undefined): the “activity, negative = inhibition” value was 3.52% (inactive).

With `NC(=NCCCCCCN=C(N)/N=C(\N)Nc1ccc(Cl)cc1)/N=C(\N)Nc1ccc(Cl)cc1`, the Potency was 56.1 µM (active) and 62.9 µM (active) and inactive.
